Source: the supplement of paper PMC11732987, “Enantioselective OTUD7B fragment discovery through chemoproteomics screening and high-throughput optimisation” (Communications Chemistry, 2025)

Legend:
Test in all cases: log2 ratio of Biotin-Ahx-Ub-VS probe labelling (fragment/DMSO); higher = less target engagement (more negative = stronger competition), active = hit call of the paper (q ≤ 0.05, log2 ratio ≤ -1)
Conditions in all cases: compound concentration: 200 uM; treatment time: 3 h
[1] = molecular target: USP34 (UniProt Q70CQ2)
How it was run: (§1)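 Global-median-normalised Spectronaut label-free quantities were compared by unpaired t-test, and values are average log2 ratios of fragment over vehicle. Only proteins with ≥2 unique peptides were used. HEK293T lysate (495 µg per sample) was treated in triplicate with fragment at 200 µM or vehicle for 3 h and then with Biotin-Ahx-Ub-VS at 0.5 µM final for 1 h. Labelled DUBs were then NeutrAvidin-enriched, digested with LysC and trypsin, and run by diaPASEF LC-MS/MS.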

[2] = molecular target: T1, USP36 (UniProt Q9P275)
T1 sequence (whole entry): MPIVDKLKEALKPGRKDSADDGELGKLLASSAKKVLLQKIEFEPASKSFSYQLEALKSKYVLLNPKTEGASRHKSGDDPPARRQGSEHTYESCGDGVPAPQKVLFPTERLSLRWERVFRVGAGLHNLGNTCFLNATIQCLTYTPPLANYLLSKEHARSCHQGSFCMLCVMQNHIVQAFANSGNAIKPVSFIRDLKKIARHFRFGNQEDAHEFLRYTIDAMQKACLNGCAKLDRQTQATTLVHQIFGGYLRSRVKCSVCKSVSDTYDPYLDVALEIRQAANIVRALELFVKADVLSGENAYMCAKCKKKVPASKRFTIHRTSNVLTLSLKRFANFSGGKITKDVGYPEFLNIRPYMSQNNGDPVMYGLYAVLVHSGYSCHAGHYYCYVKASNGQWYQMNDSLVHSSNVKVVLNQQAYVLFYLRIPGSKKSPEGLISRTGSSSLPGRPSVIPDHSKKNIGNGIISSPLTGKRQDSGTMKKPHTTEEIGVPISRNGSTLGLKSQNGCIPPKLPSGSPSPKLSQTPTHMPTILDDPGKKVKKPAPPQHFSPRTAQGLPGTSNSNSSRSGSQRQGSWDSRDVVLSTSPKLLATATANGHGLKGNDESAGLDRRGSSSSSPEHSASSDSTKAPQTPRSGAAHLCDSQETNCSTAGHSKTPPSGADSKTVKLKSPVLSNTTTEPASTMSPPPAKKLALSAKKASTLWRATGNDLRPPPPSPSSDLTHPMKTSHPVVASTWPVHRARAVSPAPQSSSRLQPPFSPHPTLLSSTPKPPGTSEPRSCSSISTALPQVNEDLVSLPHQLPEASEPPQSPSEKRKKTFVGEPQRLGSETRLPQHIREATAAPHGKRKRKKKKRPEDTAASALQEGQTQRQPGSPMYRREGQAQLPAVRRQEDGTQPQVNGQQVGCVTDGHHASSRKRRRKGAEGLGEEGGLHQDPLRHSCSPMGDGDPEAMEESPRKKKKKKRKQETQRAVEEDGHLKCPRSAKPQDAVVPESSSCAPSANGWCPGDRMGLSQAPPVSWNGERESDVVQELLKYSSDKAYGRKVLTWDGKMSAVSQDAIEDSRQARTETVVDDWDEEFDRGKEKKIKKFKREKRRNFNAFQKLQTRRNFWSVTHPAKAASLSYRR
How it was run: as §1

[3] = molecular target: T2, USP38 (UniProt Q8NB14)
T2 sequence (whole entry): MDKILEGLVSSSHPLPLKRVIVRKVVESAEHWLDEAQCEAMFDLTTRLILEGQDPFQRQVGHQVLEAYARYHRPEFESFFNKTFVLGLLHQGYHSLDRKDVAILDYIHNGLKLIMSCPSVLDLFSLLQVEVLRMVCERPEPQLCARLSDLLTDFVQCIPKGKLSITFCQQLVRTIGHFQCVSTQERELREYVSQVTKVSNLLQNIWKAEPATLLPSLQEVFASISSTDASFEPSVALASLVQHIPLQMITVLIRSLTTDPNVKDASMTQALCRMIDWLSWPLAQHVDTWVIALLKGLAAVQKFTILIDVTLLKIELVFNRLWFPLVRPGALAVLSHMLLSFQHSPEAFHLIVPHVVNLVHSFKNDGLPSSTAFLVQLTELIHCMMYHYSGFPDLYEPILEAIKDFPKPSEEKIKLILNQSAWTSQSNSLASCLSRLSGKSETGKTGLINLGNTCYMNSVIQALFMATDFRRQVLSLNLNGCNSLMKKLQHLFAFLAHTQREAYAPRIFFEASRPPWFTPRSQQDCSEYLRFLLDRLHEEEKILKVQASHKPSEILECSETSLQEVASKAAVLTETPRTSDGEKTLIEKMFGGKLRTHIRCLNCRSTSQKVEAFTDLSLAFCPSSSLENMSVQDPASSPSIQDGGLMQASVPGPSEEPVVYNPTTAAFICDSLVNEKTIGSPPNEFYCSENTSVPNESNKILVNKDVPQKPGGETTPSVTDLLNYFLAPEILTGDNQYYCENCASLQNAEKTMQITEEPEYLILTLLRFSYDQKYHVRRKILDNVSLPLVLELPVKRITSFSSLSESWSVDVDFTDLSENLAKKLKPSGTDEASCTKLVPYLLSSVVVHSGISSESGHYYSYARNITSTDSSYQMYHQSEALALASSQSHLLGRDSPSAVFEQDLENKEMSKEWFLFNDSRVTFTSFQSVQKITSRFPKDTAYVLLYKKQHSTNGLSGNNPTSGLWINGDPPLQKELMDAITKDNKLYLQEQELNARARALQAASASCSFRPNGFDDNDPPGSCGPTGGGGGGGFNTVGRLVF
How it was run: as §1

[4] = molecular target: T3, USP39 (UniProt Q53GS9)
T3 sequence (whole entry): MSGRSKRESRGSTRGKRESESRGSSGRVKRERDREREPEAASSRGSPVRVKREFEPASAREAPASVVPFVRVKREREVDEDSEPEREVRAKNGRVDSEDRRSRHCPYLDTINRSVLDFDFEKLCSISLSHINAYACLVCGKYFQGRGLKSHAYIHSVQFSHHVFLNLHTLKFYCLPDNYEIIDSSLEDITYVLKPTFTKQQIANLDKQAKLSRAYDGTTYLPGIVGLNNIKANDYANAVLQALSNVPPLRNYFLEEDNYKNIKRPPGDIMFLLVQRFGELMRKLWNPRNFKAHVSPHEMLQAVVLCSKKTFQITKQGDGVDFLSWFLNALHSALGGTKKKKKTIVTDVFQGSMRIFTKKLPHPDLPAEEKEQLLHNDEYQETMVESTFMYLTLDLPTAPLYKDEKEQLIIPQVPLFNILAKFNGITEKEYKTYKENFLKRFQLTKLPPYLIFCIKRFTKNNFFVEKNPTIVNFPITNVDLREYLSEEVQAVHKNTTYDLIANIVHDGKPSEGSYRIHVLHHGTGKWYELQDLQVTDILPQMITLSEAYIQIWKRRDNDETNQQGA
How it was run: as §1

[5] = molecular target: T4, USP4 (UniProt Q13107)
T4 sequence (whole entry): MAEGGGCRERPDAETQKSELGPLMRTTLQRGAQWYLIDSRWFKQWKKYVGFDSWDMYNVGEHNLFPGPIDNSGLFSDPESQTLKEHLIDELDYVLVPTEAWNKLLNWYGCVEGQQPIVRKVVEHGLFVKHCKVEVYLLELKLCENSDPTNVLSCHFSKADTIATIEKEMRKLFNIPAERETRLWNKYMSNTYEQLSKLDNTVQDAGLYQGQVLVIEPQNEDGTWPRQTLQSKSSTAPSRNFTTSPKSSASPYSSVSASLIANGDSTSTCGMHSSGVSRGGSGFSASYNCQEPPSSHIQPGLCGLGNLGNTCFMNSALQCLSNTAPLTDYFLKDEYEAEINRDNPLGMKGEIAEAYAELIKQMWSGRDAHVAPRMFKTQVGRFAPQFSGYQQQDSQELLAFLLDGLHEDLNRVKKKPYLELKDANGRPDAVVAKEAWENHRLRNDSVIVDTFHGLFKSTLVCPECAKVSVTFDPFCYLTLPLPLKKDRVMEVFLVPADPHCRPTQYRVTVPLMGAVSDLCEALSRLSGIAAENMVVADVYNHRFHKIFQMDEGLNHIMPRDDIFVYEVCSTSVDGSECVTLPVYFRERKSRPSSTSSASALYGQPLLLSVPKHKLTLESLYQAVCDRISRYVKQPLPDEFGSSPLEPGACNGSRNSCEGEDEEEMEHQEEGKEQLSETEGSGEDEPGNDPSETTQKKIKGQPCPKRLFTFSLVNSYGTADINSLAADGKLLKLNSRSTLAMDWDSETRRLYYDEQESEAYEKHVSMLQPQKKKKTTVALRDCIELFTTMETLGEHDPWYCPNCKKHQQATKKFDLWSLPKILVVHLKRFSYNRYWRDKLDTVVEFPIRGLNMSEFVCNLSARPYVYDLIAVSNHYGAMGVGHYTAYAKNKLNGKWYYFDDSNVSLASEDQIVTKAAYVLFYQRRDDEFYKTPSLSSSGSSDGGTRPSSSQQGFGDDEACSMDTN
How it was run: as §1

Measured: log2 ratio of Biotin-Ahx-Ub-VS probe labelling

Chain of USP34 (Q70CQ2 whole entry, the tested form may be a part): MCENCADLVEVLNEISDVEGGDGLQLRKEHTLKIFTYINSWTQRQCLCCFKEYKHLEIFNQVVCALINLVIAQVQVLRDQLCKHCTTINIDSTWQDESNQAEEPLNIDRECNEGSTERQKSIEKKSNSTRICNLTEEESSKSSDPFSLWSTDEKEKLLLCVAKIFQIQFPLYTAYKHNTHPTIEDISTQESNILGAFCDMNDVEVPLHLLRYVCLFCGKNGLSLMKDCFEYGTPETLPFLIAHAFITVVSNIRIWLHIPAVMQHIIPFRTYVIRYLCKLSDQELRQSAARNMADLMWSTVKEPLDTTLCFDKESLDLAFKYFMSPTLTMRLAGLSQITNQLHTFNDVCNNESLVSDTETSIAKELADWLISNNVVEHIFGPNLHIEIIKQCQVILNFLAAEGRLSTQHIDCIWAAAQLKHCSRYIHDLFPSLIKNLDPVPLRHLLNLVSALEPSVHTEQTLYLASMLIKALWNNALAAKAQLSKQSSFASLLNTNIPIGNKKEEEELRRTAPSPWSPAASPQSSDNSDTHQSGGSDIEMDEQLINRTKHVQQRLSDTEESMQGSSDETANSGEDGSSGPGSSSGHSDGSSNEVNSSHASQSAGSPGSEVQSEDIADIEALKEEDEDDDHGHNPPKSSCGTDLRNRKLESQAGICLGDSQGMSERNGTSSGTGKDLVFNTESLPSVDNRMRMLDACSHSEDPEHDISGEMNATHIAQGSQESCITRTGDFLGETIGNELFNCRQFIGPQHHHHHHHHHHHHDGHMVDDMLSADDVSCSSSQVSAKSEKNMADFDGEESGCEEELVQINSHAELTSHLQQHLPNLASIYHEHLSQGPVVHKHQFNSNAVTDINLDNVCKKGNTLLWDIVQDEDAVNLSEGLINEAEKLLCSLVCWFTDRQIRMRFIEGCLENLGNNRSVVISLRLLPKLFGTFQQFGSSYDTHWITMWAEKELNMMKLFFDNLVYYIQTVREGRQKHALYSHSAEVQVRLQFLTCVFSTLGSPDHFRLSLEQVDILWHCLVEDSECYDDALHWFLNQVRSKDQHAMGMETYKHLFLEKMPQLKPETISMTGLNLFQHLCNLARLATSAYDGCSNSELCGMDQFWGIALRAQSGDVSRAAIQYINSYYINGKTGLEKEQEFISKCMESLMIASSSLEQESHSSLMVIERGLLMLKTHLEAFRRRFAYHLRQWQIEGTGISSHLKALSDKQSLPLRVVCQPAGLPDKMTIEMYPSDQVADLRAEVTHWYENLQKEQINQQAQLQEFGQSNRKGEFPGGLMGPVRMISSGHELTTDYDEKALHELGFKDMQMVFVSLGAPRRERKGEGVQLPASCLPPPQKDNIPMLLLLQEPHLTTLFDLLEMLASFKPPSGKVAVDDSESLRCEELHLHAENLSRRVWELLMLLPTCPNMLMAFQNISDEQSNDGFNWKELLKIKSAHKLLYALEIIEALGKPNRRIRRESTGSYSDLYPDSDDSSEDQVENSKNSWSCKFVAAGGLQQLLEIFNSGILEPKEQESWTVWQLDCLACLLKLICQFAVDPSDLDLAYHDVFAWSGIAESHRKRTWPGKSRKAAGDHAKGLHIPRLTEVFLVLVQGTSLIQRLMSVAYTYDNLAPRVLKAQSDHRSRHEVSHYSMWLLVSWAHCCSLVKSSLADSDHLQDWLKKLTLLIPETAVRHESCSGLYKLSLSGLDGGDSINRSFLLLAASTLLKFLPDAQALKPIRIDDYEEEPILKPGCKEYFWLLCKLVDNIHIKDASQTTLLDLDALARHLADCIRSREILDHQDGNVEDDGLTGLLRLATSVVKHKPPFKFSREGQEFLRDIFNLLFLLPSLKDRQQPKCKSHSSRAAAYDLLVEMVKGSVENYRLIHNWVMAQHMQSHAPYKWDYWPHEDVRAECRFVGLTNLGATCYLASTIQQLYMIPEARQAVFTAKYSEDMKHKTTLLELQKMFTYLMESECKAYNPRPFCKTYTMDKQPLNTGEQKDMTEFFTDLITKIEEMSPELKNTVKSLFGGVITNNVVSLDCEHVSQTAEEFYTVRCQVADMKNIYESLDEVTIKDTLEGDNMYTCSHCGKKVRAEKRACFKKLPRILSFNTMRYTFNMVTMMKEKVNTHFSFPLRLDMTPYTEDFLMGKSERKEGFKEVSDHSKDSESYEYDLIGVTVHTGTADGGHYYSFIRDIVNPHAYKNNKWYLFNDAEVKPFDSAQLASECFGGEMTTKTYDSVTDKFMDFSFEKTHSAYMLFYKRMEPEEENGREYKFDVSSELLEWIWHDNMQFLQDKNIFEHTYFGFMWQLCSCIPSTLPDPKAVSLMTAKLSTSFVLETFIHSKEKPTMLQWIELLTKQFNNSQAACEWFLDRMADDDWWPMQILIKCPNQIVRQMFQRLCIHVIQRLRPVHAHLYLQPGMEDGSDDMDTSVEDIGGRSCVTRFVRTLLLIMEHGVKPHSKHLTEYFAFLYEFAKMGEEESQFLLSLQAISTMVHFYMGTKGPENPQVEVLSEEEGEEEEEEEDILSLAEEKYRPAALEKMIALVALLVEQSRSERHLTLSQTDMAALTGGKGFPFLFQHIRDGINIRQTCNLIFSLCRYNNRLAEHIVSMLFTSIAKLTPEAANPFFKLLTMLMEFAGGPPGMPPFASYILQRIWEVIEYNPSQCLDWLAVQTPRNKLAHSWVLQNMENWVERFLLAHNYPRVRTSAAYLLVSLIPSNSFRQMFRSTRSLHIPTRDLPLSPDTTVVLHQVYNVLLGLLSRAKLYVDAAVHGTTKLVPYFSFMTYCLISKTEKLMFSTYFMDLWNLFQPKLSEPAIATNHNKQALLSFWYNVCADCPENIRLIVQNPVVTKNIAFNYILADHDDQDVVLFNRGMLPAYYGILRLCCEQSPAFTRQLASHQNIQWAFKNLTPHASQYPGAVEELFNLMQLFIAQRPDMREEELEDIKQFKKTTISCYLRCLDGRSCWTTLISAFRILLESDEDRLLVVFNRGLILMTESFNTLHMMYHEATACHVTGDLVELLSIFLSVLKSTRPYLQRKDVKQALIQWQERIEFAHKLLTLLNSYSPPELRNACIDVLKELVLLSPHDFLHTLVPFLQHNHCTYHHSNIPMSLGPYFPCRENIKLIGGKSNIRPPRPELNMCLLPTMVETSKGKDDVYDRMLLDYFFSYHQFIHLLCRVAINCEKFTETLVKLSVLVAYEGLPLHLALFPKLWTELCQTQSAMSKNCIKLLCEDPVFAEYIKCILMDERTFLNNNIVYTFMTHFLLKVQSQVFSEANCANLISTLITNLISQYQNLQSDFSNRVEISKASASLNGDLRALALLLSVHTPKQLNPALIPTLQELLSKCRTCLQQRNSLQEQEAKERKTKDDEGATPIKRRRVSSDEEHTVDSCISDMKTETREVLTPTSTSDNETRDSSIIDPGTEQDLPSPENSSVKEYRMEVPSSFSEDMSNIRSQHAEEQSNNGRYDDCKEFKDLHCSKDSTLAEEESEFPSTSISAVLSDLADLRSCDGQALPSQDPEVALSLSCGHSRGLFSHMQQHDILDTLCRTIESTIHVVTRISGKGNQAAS

Cl.O=C(CCl)N1CCN(Cc2ccccc2)CC1
inactive: [1] -0.191 | [2] 0.0546 | [3] -0.0649 | [4] 0.144 | [5] -0.121
